Molecules are shown by their SMILES. Active and inactive are the calls of the source.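 The calls were made as follows: active = z-score of at least 1.8 in each of two replicates, scored against plate mean and spread of sample wells; inactive = the rest.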

The first assay can be described thus: survival rescue of mitochondrial mutant cells in low glucose, primary screen, MELAS cybrids, Rieske KO mouse fibroblasts, CellTiter-Glo (AID 1508586).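 Also: test concentration not given here; z relative to plate mean and SD of compound and empty wells.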 As to conditions: Rieske KO mouse fibroblast survival, CellTiter-Glo 72 h. For orientation: Cellular ATP, detected with luciferase, serves as a proxy for viable cell number.
`COc1cccc(COC2CN(CCc3ccccc3)C(=O)CN(C(=O)CN3CCOC3=O)C2)c1` (stereo not given): the z-score was -0.325.
In the case of `Cc1csc(-c2cc(C(=O)NCCN3CCCCC3)cc(S(=O)(=O)N3CCOCC3)c2)c1`, the z-score is -0.233.
Same read-out and setting: the result for `CC1=C(CCN2CCC3(CC2)C(=O)N(C(C)C)C(=O)N3C)C(C)(C)CCC1` reads -0.31; that for `CN1CCN(S(=O)(=O)c2cc(C(=O)NCC3CCCO3)cc(-c3ccccc3)c2)CC1` (stereo not given), 0.37; that for `CC1=C(C(=O)N2CCc3c(c(C(=O)NCc4nccs4)nn3Cc3ccccc3)C2)OCCO1`, 0.241.
Consider `CC(=O)c1cccc(-c2cc3c(n(CC=C(C)C)c2=O)CCN(Cc2cnc(N(C)C)s2)C3)c1`, for which the z-score turned out to be 0.11.
Regarding `CC(C)CCNc1cc(C(=O)NCCCn2ccnc2)cc(S(=O)(=O)N2CCCC2)c1`, the z-score is -0.386.
On to `Cc1ccccc1CN[C@H]1C[C@H]2C(=O)N[C@@H]([C@@H](C)O)C(=O)N2C1`, for which the z-score is -0.372.
Same read-out and setting: the result for `Cc1ncsc1CCn1nc(C(=O)NC2CC2)c2c1CCN(C(=O)C1Cc3ccccc3O1)C2` (stereo not given) reads 4.81.
Still for that read-out and setting: the value for `CC(C)C[C@H]1C(=O)N2CCN(Cc3cnn(-c4ccccc4)c3)C[C@@H]2C(=O)N1C` was -0.165; that for `O=c1c(/C=C/c2ccccc2)cc2c(n1Cc1ccccn1)CCN(C1CCOCC1)C2` was 0.293.
For the molecule `CC(C)/C=C/CNc1cc(C(=O)NCc2cn3ccccc3n2)cc(S(=O)(=O)NC(C)C)c1`, the z-score was -0.726.
In turn, `C[C@H]1NC(=O)[C@H]2CN(C(=O)Oc3ccc(Cl)cc3)CCN2C1=O` had a z-score of 0.985.
Still for that read-out and setting: the result for `Cc1ccc(Cl)cc1NC(=O)N[C@H]1C[C@H]2C(=O)N[C@H](C(C)C)C(=O)N2C1` reads 0.0408; that for `O=C1N[C@@H](Cc2c[nH]c3ccccc23)C(=O)N2C[C@@H](NCc3ccccc3Cl)C[C@@H]12`, 0.134; that for `C[C@@H](OCc1ccccc1)[C@@H]1NC(=O)[C@H]2CN(C(=O)Oc3ccccc3)CCN2C1=O`, -0.114.
As for `Cc1ncc(CNc2cc(C(=O)Nc3cccc(N(C)C)c3)cc(S(=O)(=O)N3CCCC3)c2)[nH]1`, the z-score is -0.237.
Still for that read-out and setting: the result for `CCn1nc(C(=O)N2CCCC2)c2c1CCC(N1CCN(c3ccccc3OC)CC1)C2` (stereo not given) reads -0.558; that for `CCc1cc(C(=O)N2CCc3c(c(C(=O)N4CCN(c5ccccc5)CC4)nn3CC)C2)n(C)n1`, -0.0183.
Still for that read-out and setting: the result for `CC(C)CNC(=O)[C@@H]1C[C@H](CN2CCOCC2)CN(Cc2ccccc2)C1` reads 0.562; that for `COCCN1C(=O)N(C)C(=O)C12CCN(Cc1cnc(-c3ccccc3)s1)CC2`, -0.895; that for `CC(C)CCNc1cc(C(=O)NCCn2ccnc2)cc(S(=O)(=O)Nc2ccccc2)c1`, -0.223.
On the same count and under the same terms, the value for `CC(C)C[C@H]1C(=O)N2CCN(Cc3cccc4ncccc34)C[C@@H]2C(=O)N1C` was -0.107; that for `Cc1csc(-c2cc(C(=O)NCCC3CCCN3C)cc(S(=O)(=O)N3CCOCC3)c2)c1` (stereo not given) was -0.54; that for `Cc1nc2sccn2c1CN1CCC2(CC1)C(=O)N(CC(C)C)C(=O)N2CCc1ccccc1` was -0.675.
Take `CCc1nc(CNc2cc(C(=O)N[C@H](C)c3ccc(OC)cc3)cc(S(=O)(=O)N(C)C)c2)c(C)[nH]1`: the z-score is -0.167.
Still for that read-out and setting: the result for `C[C@H](O)[C@H]1NC(=O)[C@@H]2C[C@H](NC(=O)Nc3cccc(F)c3)CN2C1=O` reads 0.103; that for `CCOC(=O)c1nn(Cc2ccc(OC)cc2)c2c1CN(C(=O)CSc1ncccn1)CC2`, -0.456.
Same read-out and setting: the result for `CN(C)CCCNC(=O)[C@@H]1C[C@H](CN2CCOCC2)CN(Cc2ccc3ccccc3c2)C1` reads -0.142.
`CC(C)CNC(=O)[C@@H]1C[C@H](CN2CCOCC2)CN(Cc2ccc(O)cc2)C1`: the z-score was -0.186.
On to `O=C(Cn1cnnn1)N1CC(=O)N(C2CCCCC2)CC(OCc2ccccc2)C1` (stereo not given), for which the z-score was found to be 0.527.
`CC(C)C[C@H]1NC(=O)[C@H]2CN(C(=O)OCc3ccccc3)CCN2C1=O`: the z-score was -0.118.
Same read-out and setting: the value for `CCc1cc(C(=O)N2CC(=O)N(Cc3ccc(OC)cc3)CC(OCc3ccncc3)C2)n(C)n1` (stereo not given) was -0.65; that for `COc1cccc(COC2CN(Cc3ccccn3)C(=O)CN(C(=O)c3ccc(C)s3)C2)c1` (stereo not given) was 0.0344; that for `Cc1nn(C)cc1CNc1cc(C(=O)NCc2cn3ccccc3n2)cc(S(=O)(=O)NC(C)C)c1` was -0.702.
For `C=CCn1nc(C(=O)N2CCSCC2)c2c1CCC(NCCCSC)C2` (stereo not given), the z-score is -0.019.
On to `CCCCNC(=O)[C@@H]1C[C@H](CN2CCOCC2)CN(CCc2ccccc2)C1`, for which the z-score is -0.178.
Same read-out and setting: the value for `CNS(=O)(=O)c1cc(NCc2cnc(C)[nH]2)cc(C(=O)Nc2ccc3c(c2)CCC3)c1` was -0.751; that for `COC(=O)CN1C(=O)N(CCc2ccccc2)C2(CCN(Cc3ccc4c(c3)OCCO4)CC2)C1=O` was -0.109; that for `CCN1C(=O)N(C)C(=O)C12CCN(Cc1cc3oc(C)c(-c4ccccc4)c3cc1OC)CC2` was -0.474.

Another assay can be described thus: viability rescue of complex I mutant cybrids, primary screen, cell-based, galactose medium, ATP luminescence (AID 1645843).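 Also: positive z means more ATP and so rescue of galactose-driven cybrid death.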 As to conditions: complex I mutant cybrid cells, 72 h, stronger effect = higher value.
As for `COc1cccc(COC2CN(CCc3ccccc3)C(=O)CN(C(=O)CN3CCOC3=O)C2)c1` (stereo not given), the z-score is 0.48 (inactive).
Same read-out and setting: the value for `Cc1csc(-c2cc(C(=O)NCCN3CCCCC3)cc(S(=O)(=O)N3CCOCC3)c2)c1` was -0.485 (inactive); that for `CC1=C(CCN2CCC3(CC2)C(=O)N(C(C)C)C(=O)N3C)C(C)(C)CCC1` was 1.89 (inactive).
On to `CN1CCN(S(=O)(=O)c2cc(C(=O)NCC3CCCO3)cc(-c3ccccc3)c2)CC1` (stereo not given), for which the z-score was -0.515 (inactive).
Regarding `CC1=C(C(=O)N2CCc3c(c(C(=O)NCc4nccs4)nn3Cc3ccccc3)C2)OCCO1`, the z-score was 0.605 (inactive).
On the same count and under the same terms, the value for `CC(=O)c1cccc(-c2cc3c(n(CC=C(C)C)c2=O)CCN(Cc2cnc(N(C)C)s2)C3)c1` was 0.475 (inactive); that for `CC(C)CCNc1cc(C(=O)NCCCn2ccnc2)cc(S(=O)(=O)N2CCCC2)c1` was -0.97 (inactive).
`Cc1ccccc1CN[C@H]1C[C@H]2C(=O)N[C@@H]([C@@H](C)O)C(=O)N2C1`: the z-score was 0.715 (inactive).
As for `Cc1ncsc1CCn1nc(C(=O)NC2CC2)c2c1CCN(C(=O)C1Cc3ccccc3O1)C2` (stereo not given), the z-score is -0.18 (inactive).
On to `CC(C)C[C@H]1C(=O)N2CCN(Cc3cnn(-c4ccccc4)c3)C[C@@H]2C(=O)N1C`, for which the z-score was -0.345 (inactive).
In the case of `O=c1c(/C=C/c2ccccc2)cc2c(n1Cc1ccccn1)CCN(C1CCOCC1)C2`, the z-score is 0.925 (inactive).
On to `CC(C)/C=C/CNc1cc(C(=O)NCc2cn3ccccc3n2)cc(S(=O)(=O)NC(C)C)c1`, for which the z-score was -1.65 (inactive).
Still for that read-out and setting: the value for `C[C@H]1NC(=O)[C@H]2CN(C(=O)Oc3ccc(Cl)cc3)CCN2C1=O` was 0.585 (inactive); that for `Cc1ccc(Cl)cc1NC(=O)N[C@H]1C[C@H]2C(=O)N[C@H](C(C)C)C(=O)N2C1` was -0.745 (inactive); that for `O=C1N[C@@H](Cc2c[nH]c3ccccc23)C(=O)N2C[C@@H](NCc3ccccc3Cl)C[C@@H]12` was -0.945 (inactive).
The same measure, in the same setting: the value for `C[C@@H](OCc1ccccc1)[C@@H]1NC(=O)[C@H]2CN(C(=O)Oc3ccccc3)CCN2C1=O` was -1.46 (inactive); that for `Cc1ncc(CNc2cc(C(=O)Nc3cccc(N(C)C)c3)cc(S(=O)(=O)N3CCCC3)c2)[nH]1` was 0.295 (inactive).
On the same count and under the same terms, the value for `CCn1nc(C(=O)N2CCCC2)c2c1CCC(N1CCN(c3ccccc3OC)CC1)C2` (stereo not given) was -0.48 (inactive); that for `CCc1cc(C(=O)N2CCc3c(c(C(=O)N4CCN(c5ccccc5)CC4)nn3CC)C2)n(C)n1` was 0.405 (inactive); that for `CC(C)CNC(=O)[C@@H]1C[C@H](CN2CCOCC2)CN(Cc2ccccc2)C1` was 0.12 (inactive).
With `COCCN1C(=O)N(C)C(=O)C12CCN(Cc1cnc(-c3ccccc3)s1)CC2`, the z-score was -0.285 (inactive).
For `CC(C)CCNc1cc(C(=O)NCCn2ccnc2)cc(S(=O)(=O)Nc2ccccc2)c1`, the z-score was -0.47 (inactive).
As to `CC(C)C[C@H]1C(=O)N2CCN(Cc3cccc4ncccc34)C[C@@H]2C(=O)N1C`, the z-score is -0.23 (inactive).
`Cc1csc(-c2cc(C(=O)NCCC3CCCN3C)cc(S(=O)(=O)N3CCOCC3)c2)c1` (stereo not given): the z-score is -1.3 (inactive).
The same measure, in the same setting: the result for `Cc1nc2sccn2c1CN1CCC2(CC1)C(=O)N(CC(C)C)C(=O)N2CCc1ccccc1` reads 0.34 (inactive); that for `CCc1nc(CNc2cc(C(=O)N[C@H](C)c3ccc(OC)cc3)cc(S(=O)(=O)N(C)C)c2)c(C)[nH]1`, 0.08 (inactive).
With `C[C@H](O)[C@H]1NC(=O)[C@@H]2C[C@H](NC(=O)Nc3cccc(F)c3)CN2C1=O`, the z-score was -0.26 (inactive).
Turning to `CCOC(=O)c1nn(Cc2ccc(OC)cc2)c2c1CN(C(=O)CSc1ncccn1)CC2`, the z-score was 0.665 (inactive).
In the case of `CN(C)CCCNC(=O)[C@@H]1C[C@H](CN2CCOCC2)CN(Cc2ccc3ccccc3c2)C1`, the z-score was 0.05 (inactive).
With `CC(C)CNC(=O)[C@@H]1C[C@H](CN2CCOCC2)CN(Cc2ccc(O)cc2)C1`, the z-score was -0.31 (inactive).
`O=C(Cn1cnnn1)N1CC(=O)N(C2CCCCC2)CC(OCc2ccccc2)C1` (stereo not given): the z-score is 0.21 (inactive).
Turning to `CC(C)C[C@H]1NC(=O)[C@H]2CN(C(=O)OCc3ccccc3)CCN2C1=O`, the z-score is -0.205 (inactive).
With `CCc1cc(C(=O)N2CC(=O)N(Cc3ccc(OC)cc3)CC(OCc3ccncc3)C2)n(C)n1` (stereo not given), the z-score was 0.77 (inactive).
`COc1cccc(COC2CN(Cc3ccccn3)C(=O)CN(C(=O)c3ccc(C)s3)C2)c1` (stereo not given): the z-score was 0.91 (inactive).
With `Cc1nn(C)cc1CNc1cc(C(=O)NCc2cn3ccccc3n2)cc(S(=O)(=O)NC(C)C)c1`, the z-score is -0.11 (inactive).
On to `C=CCn1nc(C(=O)N2CCSCC2)c2c1CCC(NCCCSC)C2` (stereo not given), for which the z-score was 0.93 (inactive).
In the case of `CCCCNC(=O)[C@@H]1C[C@H](CN2CCOCC2)CN(CCc2ccccc2)C1`, the z-score is -0.965 (inactive).
Consider `CNS(=O)(=O)c1cc(NCc2cnc(C)[nH]2)cc(C(=O)Nc2ccc3c(c2)CCC3)c1`, for which the z-score is 0.02 (inactive).
Consider `COC(=O)CN1C(=O)N(CCc2ccccc2)C2(CCN(Cc3ccc4c(c3)OCCO4)CC2)C1=O`, for which the z-score is 1.24 (inactive).
With `CCN1C(=O)N(C)C(=O)C12CCN(Cc1cc3oc(C)c(-c4ccccc4)c3cc1OC)CC2`, the z-score was 1.74 (inactive).

The values above are taken from PubChem BioAssay.
